Screening data deposited in PubChem by several laboratories.
Rows were chosen to be rich in hits. Some 2.8% of all compounds tested hit in one or more screens of this group.
HIF-2a block: HIF-2a reporter inhibitors, primary screen, luminescence, 786-0 RCC cells; 786-0 RCC cells HIF-2a reporter, luciferase luminescence, overnight; inhibition, % at 18.8 µM; hit rate 0.72% among 360,000; AID 624352, 2012;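 active means inhibition of the luminescence signal of 40% or more relative to plate controls, in a single-dose primary screen at 18.75 µM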
Peg3 prom inh: Peg3 promoter-driven luciferase inhibitors, primary screen, cell-based, HeLa, luciferase luminescence | hit rate 1.7% among 360,000 | HeLa PEG-Prom luciferase reporter, overnight | inhibition, % at 20 µM;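 active means inhibition of at least 50% at 20 µM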
Shn3 inh set2: reduction of Shn3 3'UTR firefly luciferase signal, primary screen, Schnurri-3 inhibitor project, cell-based, Clone20 osteoblasts, set 2. hit rate 0.52% among 360,000. Clone20 osteoblast Shn3 3'UTR firefly luciferase, 24 h. inhibition, % at 12.5 µM;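 active means mean inhibition of at least 75% with every replicate also reaching 75%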
LMP1 NFkB inh: EBV LMP1-driven NF-kappaB luciferase reporter inhibitors, primary screen, cell-based, luminescence, single point. LMP1-induced NF-kappaB luciferase reporter cells. inhibition, % at 12.5 µM. hit rate 0.69% among 350,000; in the data active means inhibition above about 41%
TRPM1 prom inh: inhibitors of MITF-dependent TRPM1 promoter reporter, primary screen, cell-based, SK-MEL-5, single point, luciferase | SK-MEL-5 TRPM1 promoter luciferase, 24 h | inhibition, % at 12.5 µM | hit rate 0.83% among 330,000;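 active means mean inhibition across replicates of 60% or more, whatever share of single replicates reaches that level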
PAX8 inh HTS: inhibitors of PAX8-driven TPO luciferase reporter, primary screen, RMG-I cells, single concentration; SteadyGlo, 24 h; hit rate 1.2% among 360,000; inhibition, % at 12.6 µM; AID 652154, 2013;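 active means mean replicate inhibition at least 60% with every replicate also reaching 60%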;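 further: luciferase light reporting Pax8 driven TPO promoter activity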
Hits are given with their value; – = inactive; · = no result given.

SMILES | HIF-2a block | Peg3 prom inh | Shn3 inh set2 | LMP1 NFkB inh | TRPM1 prom inh | PAX8 inh HTS
COc1ccc(S(=O)(=O)Nc2ccc3c(c2)C(=O)N([C@@H](C)CO)C[C@H](C)[C@H](CN(C)S(=O)(=O)c2ccc(Cl)cc2)O3)cc1 | · | · | · | · | · | –
C[C@@H]1CCCCO[C@H](CN(C)C(=O)NC2CCCCC2)[C@H](C)CN([C@H](C)CO)C(=O)c2cc(NC(=O)Nc3ccc(C(F)(F)F)cc3)ccc2O1 | · | · | · | · | · | 73.4
COc1ccc2c(C)nc(Nc3nc(-c4ccccc4)cc(=O)[nH]3)nc2c1 | – | 108.2 | – | – | 70.2 | 95.2
CN(CC1CCCO1)S(=O)(=O)c1ccc(C(=O)Nc2nc(-c3ccccn3)cs2)cc1 (centres undefined) | – | 54 | 90 | – | – | ·
COC(=O)c1ccccc1NC(=O)c1nc(S(=O)(=O)Cc2ccccc2)ncc1Cl | – | 92 | 95 | – | 93 | –
Cc1ccc(S(=O)(=O)c2nc(S(=O)(=O)c3ccccc3)sc2N2CCN(CCO)CC2)cc1 | – | – | – | – | – | 71.5
Cc1ccc(C(=O)c2ccccc2C(=O)OCC(=O)Nc2cccc([N+](=O)[O-])c2)cc1 | – | – | – | – | – | ·
O=C(C[C@H]1C[C@@H]2c3cc(NS(=O)(=O)c4ccc(F)cc4)ccc3O[C@@H]2[C@@H](CO)O1)N1CCc2ccccc2C1 | · | · | · | · | · | 87
NS(=O)(=O)c1ccc(CCNC(=O)CCCCCn2c(=S)[nH]c3ccc(Br)cc3c2=O)cc1 | – | 61.6 | – | – | – | –
O=C1/C(=C/c2cccs2)SC(=S)N1CCCC(=O)N(CCO)c1ccccc1 | – | – | – | – | – | –
CCCOc1ccc(/C=C2/C(=O)ON=C2C)cc1Cl | – | 64.7 | – | – | – | –
CO[C@H]1CN(C)C(=O)c2cc(NC(=O)Nc3ccc4c(c3)OCO4)ccc2OC[C@@H](C)NC[C@H]1C | · | · | · | · | · | –
Cc1c(CCC(=O)N[C@@H](C)C(=O)O)c(=O)oc2cc3oc4c(c3cc12)CCCC4 | 75.7 | – | – | – | · | –
COc1ccccc1/C=C1\SC(=S)N(CCC(=O)NC2=NCCS2)C1=O | 72 | – | – | – | – | –
CCC(=O)NC(c1ccc(OC)cc1)c1cc(Cl)c2cccnc2c1O (centres undefined) | – | – | – | – | – | –
OC[C@@H]1[C@@H](c2ccccc2)C2(CN(CC3CCOCC3)C2)N1Cc1cncnc1 | · | · | · | · | · | –
CCN1C(=O)C(CC(=O)Nc2ccc(Br)cc2)N(CCCc2ccccc2)C1=S (centres undefined) | – | 57.6 | – | – | – | ·
COc1cc2c(cc1OC)-c1cc(Nc3ccc4c(c3)OCCO4)nc(=O)n1CC2 | – | – | – | 51.1 | – | ·
CNC(=O)C[C@@H]1CC[C@@H]2[C@@H](COc3ccc(NC(=O)Nc4ccccc4)cc3C(=O)N2C)O1 | · | · | · | · | · | –
C[C@H]1CN([C@@H](C)CO)C(=O)c2cc(NC(=O)Nc3ccccc3)ccc2O[C@H]1CN(C)Cc1ccc2c(c1)OCO2 | · | · | · | · | · | –
CCSc1nnc(NC(=O)CSc2nnc(-c3c[nH]c4ccccc34)n2CC)s1 | – | – | – | 85 | – | –
CCOc1ccc2nc(N/C(N)=N/C(=S)Nc3ccc(C)c(C)c3)nc(C)c2c1 | – | – | – | – | – | 132
COc1cccc(C#Cc2ccc3c(c2)O[C@H](CN(C)C(=O)c2ccccn2)[C@H](C)CN([C@H](C)CO)S3(=O)=O)c1 | · | · | · | · | · | –
CCCCCCCN1C(Nc2ccccc2)=NC[C@@H]1Cc1ccccc1 | – | – | 86 | – | – | –
COc1cc(NC(=O)c2cccc3c(-c4cnn(C)c4)coc23)cc(OC)c1OC | – | 78 | – | · | · | –
SMILES | HIF-2a block | Peg3 prom inh | Shn3 inh set2 | LMP1 NFkB inh | TRPM1 prom inh | PAX8 inh HTS
COCC(=O)N(C[C@@H]1N[C@@H](CO)[C@H]1c1ccc(C2=CCCCC2)cc1)C(C)C | · | · | · | · | · | –
O=C(O)c1ccc(N/N=C/c2cc3cc4c(cc3nc2Cl)OCCO4)cc1 | – | – | – | 42 | – | –
C[C@@H]1CCCCO[C@@H](CN(C)C(=O)Nc2cccc3ccccc23)[C@H](C)CN([C@H](C)CO)C(=O)c2cc(NS(=O)(=O)c3ccc(F)cc3)ccc2O1 | · | · | · | · | · | 93.4
COc1cccc(N2CCN(c3ncnc4c3cnn4-c3ccc(C)cc3C)CC2)c1 | – | 101.8 | 90.9 | – | 67.6 | 101.7
O=C1O[C@H](c2ccccc2)[C@H](c2ccccc2)N2[C@H]1[C@@H](C(=O)N1CCN(c3ncccn3)CC1)[C@]1(C(=O)Nc3ccc(C#CCCO)cc31)[C@H]2c1ccc(OCCO)cc1 | · | · | · | · | · | –
CNC[C@@H]1Oc2ccc(NS(=O)(=O)c3cn(C)cn3)cc2CC(=O)N([C@@H](C)CO)C[C@@H]1C | · | · | · | · | · | –
CO[C@@H]1CN(C)C(=O)c2cc(NC(=O)NC3CCCCC3)ccc2OC[C@H](C)NC[C@H]1C | · | · | · | · | · | –
C[C@H](CO)N1C[C@H](C)[C@@H](CN(C)C(=O)Nc2ccc(F)cc2)OCCCC[C@H](C)Oc2ccc(NC(=O)Nc3ccccc3)cc2C1=O | · | · | · | · | · | –
Cc1ccccc1Cn1c(O)c(N=NC(=S)Nc2ccccc2F)c2ccccc21 | – | – | – | 44.4 | – | –
Cc1cc(C)nc(N/N=C/c2ccccc2OCc2ccc(Br)cc2)n1 | – | – | – | – | – | –
CNC(=O)C[C@H]1CC[C@@H]2[C@@H](COc3ccc(NC(=O)Nc4c(C)noc4C)cc3C(=O)N2C)O1 | · | · | · | · | · | –
Oc1c(N=NC(=S)Nc2ccccc2F)c2ccccc2n1Cc1ccccc1F | – | – | – | 47.6 | – | –
CCN(CC)CCNC(=O)c1ccc(NC(=O)c2cccc(S(=O)(=O)N3CCc4ccccc43)c2)cc1 | – | 77 | – | – | – | ·
C[C@@H]1CN([C@H](C)CO)C(=O)c2cc(NS(=O)(=O)c3cccs3)ccc2O[C@H]1CN(C)S(=O)(=O)c1cn(C)cn1 | · | · | · | · | · | –
OC[C@H]1CC[C@@H]2O[C@H](CCc3ccc(C#CCc4ccccc4)cc3)[C@@H](n3cc(-c4ccccc4)nn3)C[C@@H]2O1 | · | · | · | · | · | 71
COc1cccc(C#Cc2ccc([C@@H]3[C@H](CO)N4C(=O)CN(C(=O)c5ccccc5)C[C@@H]34)cc2)c1 | · | · | · | · | · | 69
CC(NC(=O)COC(=O)c1cc(NS(=O)(=O)c2ccc(Cl)c([N+](=O)[O-])c2)ccc1O)C1CC2CCC1C2 (centres undefined) | 84 | 96 | – | – | – | –
CN(C)S(=O)(=O)c1cccc(-c2nn(-c3ccccc3)cc2/C=C2\SC(=S)NC2=O)c1 | – | 60 | – | – | – | –
COc1cccc(-c2ccc3c(c2)[C@H]2[C@H](CCN2S(=O)(=O)c2cccc(OC)c2)[C@H](CO)N3)c1 | · | · | · | · | · | –
COc1ccc(-c2cc(=O)oc3cc(O)ccc23)cc1 | – | – | – | – | – | –
